The results in this text go back to PubChem BioAssay (NCI).

This is part of a sample that, as a whole, favours compounds with a hit. Of some 83,000 tested, about 20% had one in any assay.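 Step 1: grow cells in 96-well plates. Step 2: add test compound at a single concentration. Step 3: incubate 48 h. Step 4: record percent growth.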 Active and inactive are the calls of the source. How the source made its calls: active means growth percent below 10; inactive means the rest.

In this assay the test system is MDA-MB-468 breast. Briefly: NCI-60 one-dose screen, 48 h (100 = growth as untreated, 0 = no growth, -100 = all killed). The note with it: 10 µM unless noted.
`C#CCOc1ccc(-c2csc(NC(=O)C=C)n2)cc1NS(=O)(=O)c1cccc2c(N(C)C)cccc12`: the growth was 11.3% (inactive).

For the compound `Cc1ccc2c(c1)C(=O)CCS2`, the growth was 111% (inactive).

As to `COc1ccc(Sc2[nH]c(C(C)=O)c3ccccc23)cc1`, the growth was -6.04% (active). In the case of `Nc1ncn([C@@H]2O[C@H](CO)[C@@H](O)C2(F)F)c(=O)n1`, the growth was 71.4% (inactive). `COc1ccc(-n2c(=O)c3ccccc3n(Cc3ccc(C(=O)NO)cc3)c2=O)cc1`: the growth is 3.21% (active). Next, `C=C1C[C@H](O)[C@H](Br)C(C)(C)[C@@]12CCC(C)=C(Cl)C2`: -28.3% (active); `Nc1ccc2c(c1)C1(CCC2)NC(=O)NC1=O` (stereo not given): 97.4% (inactive); `COc1cc(-c2nc3ccc(-c4nnc(SCC(=O)Nc5ccc(C(=O)/C=C/c6ccc(Cl)cc6)cc5)o4)cc3[nH]2)cc(OC)c1OC`: 93% (inactive). Next, `CCOC(=O)c1c(C)c2c(n1C)CSc1cc(S(=O)(=O)c3ccccc3)c(=O)[nH]c1-2`: 2.42% [100 µM] (active); `Cc1cc(N2CCOCC2)nc(N2CCOCC2)n1`: 94.6% (inactive).

On to `CC/C(=N\Nc1nc2ccccc2n1C)c1ccccn1`, for which the growth is -14.5% (active). Regarding `C/C(=N/O)c1ccc(NC(=O)Cn2nc(-c3ccc(Cl)cc3)nc2N)cc1`, the growth is 100% (inactive).

Take `O=C(CNCCO)Nc1ccc2ncnc(Nc3ccc(OCc4cccc(F)c4)c(Cl)c3)c2c1`: the growth was -17.8% (active). Next, `CCOc1ccc(Nc2nc3c(s2)C(=O)c2ccccc2C3=O)cc1`: 68.8% (inactive); `O=c1cc(CSc2nnc(-c3ccccc3)n2-c2ccc(F)cc2)c2ccc3ccccc3c2o1`: 93.2% (inactive). As for `CCOC(=O)C1=C(N)Oc2cc(OC)ccc2C1c1ccc(F)c(F)c1` (stereo not given), the growth is -37.8% (active). `COc1ccc(Nc2nnc(-c3ccc(OC)c(OC)c3)o2)cc1`: the growth is 90.8% (inactive). In the case of `N#Cc1nc(-c2ccc(F)cc2)oc1S(=O)(=O)N1CCN(c2ccc(F)cc2)CC1` it was 86.9% (inactive); in that of `O=c1[nH]c2cc(Cl)c(Cl)cc2n2cc3ncccc3c12`, 0.904% (active). In the case of `O=C(Nc1ccc(CN2CCOCC2)cc1)c1ccc(-c2cc(Cl)ccc2Cl)o1` it was -56.1% (active). Consider `CC(C)=CCC/C(C)=C/CC/C(C)=C/CSC[C@H](NC(=O)CCCCCN1CCN(C)CC1)C(=O)NC1CCCCCC1`, for which the growth was 48.2% (inactive). In the case of `CCCCSc1ccc2nc(-c3ccc(OCCCN=C(N)N)cc3)cn2c1` it was 35.6% (inactive). Regarding `Nn1c(Nc2ccc(S(=O)(=O)Nc3ncccn3)cc2)nnc(/C=C/c2c(O)ccc3ccccc23)c1=O`, the growth was 96% (inactive). In the case of `CN(C)CCCNc1nc(-c2cccc(C(Cl)(Cl)Cl)c2)nc(C(Cl)(Cl)Cl)n1`, the growth is 114% (inactive). On to `CC(C)=CCNc1ncnc2c1ncn2C1OC(CO)C(O)C1O` (stereo not given), for which the growth is -44.4% [1 mM] (active). Turning to `Oc1ccc(CSc2nnc(-c3ccc(Br)cc3)o2)c2cccnc12`, the growth is 35.4% (inactive). Take `CNC(=O)c1cc(-n2ccc3cc(NC(=O)Nc4ccc(N5CCN(C)CC5)c(C(F)(F)F)c4)ccc32)ccn1`: the growth is 59.7% (inactive).

For the compound `CCOP(=O)(NC(c1ccccc1)c1ccccc1)OCC`, the growth was 104% (inactive). Next, `N#CN1CC[C@H](C(=O)Nc2ncc(-c3ccncc3)s2)C1`: -35.7% (active); `C/C(=N\O)c1ccc(NC(=O)CSc2nnc(-c3cc(-c4ccc(S(N)(=O)=O)cc4)nc4ccccc34)n2-c2ccccc2)cc1`: 63.1% (inactive); `Cc1[nH]c(C(=O)Nc2ccc(C(=O)N3CCN(c4cc5c(cc4F)c(=O)c(C(=O)O)cn5C4CC4)CC3)cc2OC(C)C)c(Cl)c1Cl`: 85.9% (inactive). As to `CSc1ccc2c(c1)N(C(=O)/C(C#N)=C/c1c[nH]c3ccccc13)c1ccccc1S2`, the growth was 12% (inactive).

Take `COc1cccc(CCC(=O)c2cc3c(N)c(C(=O)Nc4cccc(Cl)c4C)sc3nc2C)c1`: the growth is 15.1% (inactive). On to `CC(=O)O[C@@H]1CC2C(C)(C)CCCC2(C)C2=C1C(=O)C(C(C)C)=CC2=O` (stereo not given in full), for which the growth was -35.6% (active). Turning to `NC(=O)NC(=O)c1ccc(Cl)cc1`, the growth was 117% (inactive). For the compound `O=C(/C=C/c1sc(Cl)nc1Cl)c1ccc(Br)cc1`, the growth is 63.2% (inactive). Consider `COc1cc(-c2nn(-c3ccc(NC(=O)c4ccc(Cl)c(C(F)(F)F)c4)cc3)cc2-c2ccncc2)ccc1Cl`, for which the growth is 26% (inactive). In the case of `O=C1Nc2ccccc2/C1=C\c1c(-c2ccccc2)nc2ccccn12`, the growth is 15.3% (inactive). For the compound `COc1ccc(/C=C/c2nc(Nc3ccc(S(=O)(=O)Nc4cc(C)on4)cc3)c3ccccc3n2)cc1`, the growth is 29.9% (inactive). `O=C(N/N=C\c1cccc([N+](=O)[O-])c1)N/N=C/c1cccc([N+](=O)[O-])c1`: the growth is 82% (inactive).
